hcDAF-12 act = activates DAF-12 receptor from parasite H. contortus. 370,000 compounds, 1.4% hits. activation, % at 6.8 µM. HEK293 hcDAF-12 lit1-tk-luc reporter, luminescence; 0% DMSO, 100% Δ7-dafachronic acid;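 active = activation above the mean of all tested compounds plus 3 SD, cut at about 5.5% in these data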;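 also: 100% = response to 3 µM Δ7-dafachronic acid high control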
hgDAF-12 ag = activates the H. glycines DAF-12 receptor ligand-binding domain; HEK293 GAL4-hgDAF12 UAS-luciferase reporter, agonist luminescence; normalized to butyrate control; activation, % at 6.8 µM; 370,000 compounds, 1.8% hits; AID 687014;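 active = activation above a cutoff set at the mean of all screened compounds plus 3 SD, cut at about 10% in these data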;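 also: 0% = DMSO wells and 100% = sodium butyrate wells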
DAX1 inh-1 = NR0B1 (DAX1) inhibition; P51843; HEK293 Gal4-DAX1 luciferase reporter, luminescence; inhibition, % at 6.75 µM; 340,000 compounds, 0.99% hits;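 active = inhibition above the mean over all tested compounds plus 3 SD, cut at about 4.2% in these data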;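 also: 0% = DAX1-transfected cells with DMSO and 100% = empty-vector control cells with DMSO; inhibition shows as a rise in luminescence from relieved DAX1 repression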
Target sequence (P51843 207-470 limits assumed): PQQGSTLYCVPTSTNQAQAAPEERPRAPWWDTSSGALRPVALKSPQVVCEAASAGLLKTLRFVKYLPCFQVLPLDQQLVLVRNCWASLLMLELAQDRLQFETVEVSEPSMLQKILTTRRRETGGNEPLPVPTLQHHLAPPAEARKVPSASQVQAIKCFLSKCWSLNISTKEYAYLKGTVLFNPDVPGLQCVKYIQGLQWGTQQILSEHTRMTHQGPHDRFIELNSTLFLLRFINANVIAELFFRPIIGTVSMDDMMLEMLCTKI
NR1D1 modulator = Rev-erb alpha (human) modulation | Rev-erbα–FITC-DNA binding, fluorescence polarization, 90 min | activity, % at 10 µM | P20393 | 370,000 compounds, 0.79% hits;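 active = activity above about 14%, limit read from the data; passing the limit was not always enough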;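 also: 0% = DMSO wells with 35 nM protein and 100% = DMSO wells with 750 nM protein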
ssDAF-12 act = activates DAF-12 receptor from parasite S. stercoralis. HEK293 ssDAF-12/GRIP1 lit1-tk-luc reporter, luminescence; % of 3 µM dafachronic acid response. activation, % at 6.8 µM. 370,000 compounds, 1% hits. AID 652126;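 active = activation above the mean over all tested compounds plus 3 SD, cut at about 0.9% in these data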;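 also: 0% = DMSO-only wells and 100% = 3 µM delta7-dafachronic acid wells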
DAX1 inh-2 = inhibitors of DAX1 repression of SF-1 activated StAR promoter | HEK293T StAR-luciferase reporter, SF-1/DAX-1 repression relief | 370,000 compounds, 1.1% hits | inhibition, % at 6.8 µM;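 active = inhibition above the mean over all tested compounds plus 3 SD, cut at about 3.6% in these data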;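 also: 0% = DAX-1 cells with DMSO and 100% = cells lacking DAX-1 with DMSO; higher inhibition means more luminescence from relief of DAX-1 repression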
An asterisk follows results filed as active; / = no result shown. This is a sample that favours compounds with a hit; in the whole collection about 4.8% have one here.

SMILES	hcDAF-12 act	hgDAF-12 ag	DAX1 inh-1	NR1D1 modulator	ssDAF-12 act	DAX1 inh-2
CCCCCCCCN1CCS(=O)(=O)N(Cc2ccc(OC)cc2)C(C(=O)OC)C1 (stereo unspecified)	-2	-2	/	2	-2	-2
COC(=O)c1ccc(C(=O)Nc2ccc3nc(-c4ccncc4)[nH]c3c2)cc1	-1	-3	0	5	-1	-1
CN(C)c1ccc(-c2nnc(SCC3CCCO3)n2C)cc1 (stereo unspecified)	2	8	4.8*	2	0	2
CN(C)C(=O)C12CCC(C)(C(=O)C1Br)C2(C)C (stereo unspecified)	0	0	-1	3	1.0*	-1
COc1cccc(C(=O)/C=C/Nc2cccc(O)c2)c1	/	/	-3	-3	/	/
C=CC(=O)NC(C)(C)Cc1ccccc1	-2	-2	1	-3	-1	0
CC1CCCCC12NC(=O)N(CC(=O)NCc1cccs1)C2=O (stereo unspecified)	-1	-1	0	-4	-2	1
C/C(=N\O)C(C)(C)Nc1cccc(F)c1	0	0	5.2*	4	-1	1
CC(C)c1cc(C(=O)NCCc2ccccc2)no1	5	6	7.4*	-3	1	3
O=C(NCc1cccs1)C1CCC(CNS(=O)(=O)c2cccc3cccnc23)CC1 (stereo unspecified)	-3	0	/	2	0	0
Nc1ncnc(N2CCOCC2)c1N	0	2	2	-4	-1	0
COc1ccc(NC(=S)Nc2ccc3nccnc3c2)cc1	3	11*	0	-6	-1	1
COc1ccc(-n2c(COc3ccccc3)nnc2SCC(=O)Nc2ccccc2-c2ccccc2)cc1	-3	-1	/	-4	-2	-1
Nc1nc(NCCCN2CCOCC2)nc(Nc2ccc(F)cc2)c1[N+](=O)[O-]	-2	0	0	-8	-1	0
Nc1nc(NCCCN2CCOCC2)nc(Nc2ccccc2F)c1[N+](=O)[O-]	-2	-4	4.5*	1	-1	0
CS(=O)(=O)N1CCC[C@]2(CC[C@H](CCC#N)O2)C1	-1	2	/	5	-1	1
Cc1ccnc(SCc2cn3c(C)cc(C)nc3n2)n1	-1	1	-1	4	-1	0
CC(C)C[C@H](NC(=O)C1CC1)C(=O)N1CCC[C@H]1C(=O)NCc1ccccc1	3	1	/	-5	0	0
COc1cccc(CNC(=O)[C@H]2CCCN2C(=O)[C@H]2CCCN2C(=O)c2cccc(Cl)c2)c1	0	-1	/	3	-1	0
O=C(NCc1ccccc1)C(c1ccccc1)n1c(-c2ccncc2)nc2ccccc21 (stereo unspecified)	1	0	/	0	-1	1
CC(NC(=O)NNC(N)=S)(C(F)(F)F)C(F)(F)F	-1	0	3	-5	-2	0
CSc1ccccc1NC(=O)c1cc(C(C)C)on1	6.4*	5	1	-3	0	1
COc1ccc(C)cc1NC(=O)CSc1nnc(-c2ccc(Br)cc2)o1	-1	0	-1	9	0	0
CCn1c(Cc2cccs2)nnc1SCC(=O)Nc1cccc2ccccc12	-1	0	/	5	-1	0
CC(NC(=O)NC(N)=O)(C(F)(F)F)C(F)(F)F	-2	2	5.5*	0	-1	0
COc1ccc2nc(N/C(N)=N/S(C)(=O)=O)nc(C)c2c1	-1	1	4.6*	2	0	0
CCN=C1NN=C(c2cc(C)n(CCc3ccccc3)c2C)CS1	4	1	0	-1	0	1
CC1C(O)=C(c2nc3ccccc3[nH]2)C(=N)N1c1ccccc1 (stereo unspecified)	0	13*	2	4	-1	0
CCCCCCCCN1C(=O)N2Cc3ccc(C)cc3C2CS1(=O)=O (stereo unspecified)	-1	2	/	-2	-1	0
O=CNC(n1cnc2c(N3CCOCC3)ncnc21)C(Cl)(Cl)Cl (stereo unspecified)	-1	-2	10.0*	-2	0	0

Screening data (PubChem BioAssay)
